# From PubChem
# Vaccinia Venus = inhibitors of vaccinia virus (Venus reporter); Vaccinia virus Venus reporter expression, fluorescence; Potency, µM (top dose mostly 36.5 µM), for inactives: at the highest dose activity change, negative = inhibition, hits mostly inhibitors; 0.46% of 330,000 active; AID 720580; calls by dose curve; tested in A549 cells; further: potency means the concentration at half of the fitted maximal effect; nearly all actives have a fitted effect of over 30% in size
# Vaccinia mCherry = vaccinia inhibition (mCherry reporter); Vaccinia virus mCherry reporter infection, fluorescence; Potency, µM (doses to about 36.5 µM), without a hit: at the top dose activity change, negative = inhibition, actives largely listed as inhibitors; 0.63% of 310,000 active; AID 720579; calls by dose curve; tested in A549 cells; further: potency means the concentration at half of the fitted maximal effect; nearly all actives have a fitted effect of over 35% in size
# HCMV inh = blocks human cytomegalovirus replication; 4.5% of 410,000 active; activity change, negative = inhibition, % at 57.5 µM; HFF cells, HCMV-luciferase reporter, 72 h; hits give low values; AID 1259415; in the data active means activity change below about -60%; inconclusive means no clear call, values can overlap the other calls; inactive means above about -39%
#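 Steps: HFFs plated, 16 h 37C; compounds added; HCMV-luciferase added to MOI 1 PFU/cell; 72 h 37C; OneGlo reagent, 5 min room temperature; luminescence read, normalized to controls.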
# HCV inhibitor = HCV inhibition; Huh7.5.1 HCVcc-Cre infection, luciferase reporter, 44 h; Potency, µM (highest dose often 41.8 µM), for the others: at the top dose activity change, negative = inhibition, hits mostly inhibitors; 3.4% of 340,000 active; AID 651820; further: potency means the concentration at half of the fitted maximal effect
#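 Antiviral activity was scored by luciferase reporter output from cells infected with HCVcc-Cre (~0.5 moi) in presence of compound, 44 h infection period, cells seeded 1,000/well 4 h prior.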
# Giardia FBPA inh = blocks Giardia fructose-bisphosphate aldolase activity | purified Giardia FBPA | A8B2U2 | AID 2451 | 0.71% of 290,000 active | Potency, µM (titrated, usually from 59.6 µM), inactives show top-dose activity, negative = inhibition, most hits filed as inhibitors; further: potency means the concentration at half of the fitted maximal effect; nearly all actives have a fitted effect of over 55% in size
# Target sequence (A8B2U2 whole entry, looked up): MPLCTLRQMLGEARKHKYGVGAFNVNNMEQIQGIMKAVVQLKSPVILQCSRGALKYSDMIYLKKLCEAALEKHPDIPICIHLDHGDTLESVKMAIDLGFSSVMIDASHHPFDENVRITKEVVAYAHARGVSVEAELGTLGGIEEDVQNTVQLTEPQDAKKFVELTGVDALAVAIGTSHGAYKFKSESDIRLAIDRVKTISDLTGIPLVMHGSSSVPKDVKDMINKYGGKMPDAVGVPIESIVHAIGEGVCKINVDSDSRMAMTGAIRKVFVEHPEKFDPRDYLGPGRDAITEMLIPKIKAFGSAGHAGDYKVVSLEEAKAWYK
#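 40 nM FBPA preincubated 10 min at RT with compound (up to 57.5 uM final), then substrate plus GAPDH/TPI/NAD/arsenate coupling and diaphorase/resazurin added. Fluorescence read after 20 min at RT, 525/598 nm.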
# FMDV antiviral = antivirals against foot and mouth disease virus; FMDV antiviral cell-based qHTS; 1.2% of 410,000 active; Potency, µM (top dose mostly 57.9 µM), for the others: at the top dose activity change, negative = inhibition, usual class: inhibitors; calls by dose curve; tested in HEK293T cells; further: read-out not given here; potency means the concentration at half of the fitted maximal effect; nearly all actives have a fitted effect of over 45% in size
# Numbers without * were called inactive; i = inactive; ? = inconclusive; . = no result given. In the library only some 7.5% were active in any assay of this set; here they are far more common. Unless noted, the call rests on the fitted dose curve; in most records, active means well fitted curve in the direction sought with a large enough effect; inconclusive means small, poorly fitted or top-dose-only effect, or another doubt; inactive means no such curve, though single readings can be large; an effect the other way counts as inactive or inconclusive. On the % scale 0 is the no-effect control and ±100 the full control effect.
SMILES,Vaccinia Venus,Vaccinia mCherry,HCMV inh,HCV inhibitor,Giardia FBPA inh,FMDV antiviral
Oc1ccc(Cl)cc1C1C=C(c2ccc3c(c2)OCO3)NC(c2ccc(Cl)cc2)N1 (stereo not drawn),-14%,-25%,.,.,.,.
Cc1nc(Nc2cccc(O)c2)c2oc3ccccc3c2n1,.,.,78,13µM*,-25%,-23%
CNC(=O)OCc1snc(-c2ccccc2)c1COC(=O)NC,-3%,i,-14,.,.,-9%
O=C(COc1ccc(Cl)cc1)Nc1ccc(C(=O)NCc2cccnc2)cc1,.,.,.,13µM*,5%,14µM*
COC(=O)C(C)Oc1cc(C)cc2oc(=O)c3c(c12)CCCC3 (stereo not drawn),-17%,-23%,35,?,10%,-17%
CCc1c(C#N)sc(C(N)=O)c1CC,3%,i,-74*,13%,3%,-19%
Cc1ccc(NC(=O)c2cc3c(=O)n(Cc4ccco4)ccc3nc2C)cc1C,-8%,-3%,-31,.,.,-19%
CC(C)(C)C(=O)Nc1nnc(SCC(=O)NCc2cccs2)s1,.,.,35,-3%,1%,-3%
Cc1ccc(CONC(=O)c2ccc(C)cc2)cc1,.,.,7,-9%,.,58%
O=C(/C=C/c1ccccc1)NCCCNC(=O)/C=C/c1ccccc1,6%,16%,-17,12%,5%,5%
CC(=O)Nc1c(O)cc(Br)c2nonc12,-3%,0%,.,.,.,.
COc1ccccc1/C=N/Nc1cc(C)nc2ccc(C)cc12,4%,?,27,?,2%,4%
COc1ccc(CN2CC[C@H]3C=CCc4cccc(c43)C2)cc1,-3%,-9%,-27,?,.,-13%
COc1ccc(N=C(NN)c2ccc3ccccc3n2)cc1,-6%,i,-89*,6%,-27%,39%
COc1ccccc1Cn1c(/C=C/c2ccccc2)nc2ccccc21,-25%,-27%,-25,10µM*,-8%,-18%
COc1ccc(/C=N/Nc2cc(C)nc3ccc(OC)cc23)c(OC)c1,?,?,-105*,10µM*,14%,?
Nc1c(C(=O)NCc2ccco2)c2nc3ccccc3nc2n1Cc1ccccc1,-30%,-19%,-20,?,?,-2%
CCOC(=O)c1ccc(NC(=O)NC2CC3CCC(C2)N3)cc1 (stereo not drawn),.,.,-27,18µM*,5%,-10%
O=C1C2=C(Nc3ccccc3SC2c2ccc(Cl)c(Cl)c2)c2ccccc21 (stereo not drawn),?,?,-100*,.,.,1%
CCCNC(=O)c1oc2ccc3c(c2c1C)C=CC(C)(C)O3,-12%,-19%,-61*,?,3%,33%
O=C(Nc1nnc(-c2ccccc2SCc2ccccc2F)s1)Nc1ccccc1F,0%,i,-61*,25%,9%,1%
C[C@@H]1[C@H](c2ccccc2)OCCS(=O)(=O)N1Cc1ccccc1F,-21%,-27%,.,.,.,.
CCOC(=O)/C(=N\Nc1ncnc2ccccc12)c1ccc(OC)cc1,21%,5%,134,5%,-9%,-57%
O=C(CN1CCOCC1)Nc1ccc(S(=O)(=O)N2CCCCCC2)cc1,.,.,-82*,8%,1%,7%
CCc1ccc(NC(=O)CCCc2nnc3n(C(C)CC)c(=O)c4sccc4n23)cc1 (stereo not drawn),-13%,-10%,?,.,.,-15%
SMILES,Vaccinia Venus,Vaccinia mCherry,HCMV inh,HCV inhibitor,Giardia FBPA inh,FMDV antiviral
COc1ccc(C(=O)NC(=S)NNC(=O)c2ccc3ccccc3n2)cc1,-46%,-42%,-97*,11µM*,1%,-29%
N#Cc1nc(-c2cccs2)oc1NCc1ccccc1,-12%,.,16,6%,-2%,10%
COc1ccc(S(=O)(=O)N2CCOC2CNC(=O)C(=O)NCCc2ccc(OC)c(OC)c2)cc1C (stereo not drawn),-21%,-27%,-39,11µM*,4%,?
Cc1ccc(S(=O)(=O)N2CCN(c3nc(C(N)=O)nc4ccccc34)CC2)cc1,-10%,-14%,.,.,.,.
CN1C(=O)C(C2(O)C(=O)N(Cc3ccccc3)c3cc([N+](=O)[O-])ccc32)c2ccccc21 (stereo not drawn),.,.,-79*,.,.,.
O=C(C=Cc1ccccc1)NCCNC(=O)C=Cc1ccccc1,3%,-11%,-69*,19%,.,-5%
COc1ccc(NC(=O)c2c(NCc3sccc3C)sc3c2CCCCC3)c(OC)c1,6%,-9%,-7,.,.,44%
NC(=S)Nc1cc2ccccc2c2ccccc12,.,.,-72*,?,?,?
C[C@H](NC(=O)N1CCn2c1nc1ccccc12)C(=O)NCc1ccc2c(c1)OCO2,.,.,-19,-5%,.,-11%
CCOC(=O)c1c(C)[nH]c(C(=O)OC(C(=O)N(C)C)c2ccccc2)c1C (stereo not drawn),-17%,-20%,.,.,.,.
COc1cccc(N2CCN(C(=O)CCCCCNc3nc(=S)[nH]c4ccccc34)CC2)c1,-19%,-9%,-62*,11µM*,-5%,25µM*
Cc1ncc(CN2CCCC(C(=O)c3cccc(Cl)c3)C2)s1 (stereo not drawn),.,.,18,5%,0%,-25%
CC(NC(=O)CSc1ncccc1C(=O)O)C1CC2CCC1C2 (stereo not drawn),.,.,0,5%,8%,1%
O=C(Cc1ccc2ccccc2c1)NO,-9%,-10%,.,.,.,.
Cc1ccc(Cl)cc1Nc1nc(-c2sc(NC(=O)c3ccco3)nc2C)cs1,?,?,?,8.9µM*,2%,1%
Cc1c2c(=O)n(-c3nc4ccccc4s3)nc-2cc(O)n1Cc1ccccc1,.,.,.,4%,-6%,7.1µM*
Cn1c(=O)c2c(nc(N3CCCCC3)n2CCSc2nc3ccccc3s2)n(C)c1=O,.,.,-32,?,0%,-23%
CN(C)CCCNC(=O)C[C@H]1C[C@H](C(=O)N2CCOCC2)[C@@]2(CCC3CCCC3)c3[nH]c4cc(-c5ccco5)ccc4c3CCN2C1=O,13µM*,?,?,7.9µM*,.,-25%
CN(C(=O)c1ccccc1Br)C1CCS(=O)(=O)C1 (stereo not drawn),-6%,-14%,-25,17%,.,-4%
